This is a sample that favours compounds with a hit; in the whole collection about 2.4% have one here.
SENP7 inh: SENP7 protease inhibition; Q9BQF6; recombinant SENP7, Z-RLRGG-aminoluciferin luminescence, 40 min; inhibition, % at 5 µM; 1.5% of 330,000 active; AID 434973;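 active = inhibition above about 50% at the single test dose, limit read from the data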;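 also: plate controls were DMSO with enzyme for no effect and no enzyme buffer wells for full effect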
SENP8 block-1: SENP8 protease inhibition. Q96LD8. purified SENP8, Z-RLRGG-aminoluciferin cleavage, luminescence. inhibition, % at 10 µM. 1.2% of 330,000 active; in the data active = inhibition above about 50%
Platelet DG rel: platelet dense granule release activity; 0.22% of 300,000 active; AID 1663; human platelet-rich plasma, SFLLRN dense granule ATP release, luminescence; inhibition, %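 (compounds screened at 7.5 µM in platelet-rich plasma)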;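 active = mean replicate score, as percent of positive control, at or above 50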
SENP6 inh: SENP6 protease inhibition; AID 2599; 1.8% of 330,000 active; Recombinant SENP6 catalytic domain, aminoluciferin luminescence; inhibition, % at 10 µM; Q9GZR1;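 active = inhibition above about 50% at the single tested dose, limit read from the data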;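 also: plate controls were DMSO wells with enzyme for no effect and DMSO wells lacking enzyme for full effect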
Target sequence (Q9GZR1 628-1112 limits assumed): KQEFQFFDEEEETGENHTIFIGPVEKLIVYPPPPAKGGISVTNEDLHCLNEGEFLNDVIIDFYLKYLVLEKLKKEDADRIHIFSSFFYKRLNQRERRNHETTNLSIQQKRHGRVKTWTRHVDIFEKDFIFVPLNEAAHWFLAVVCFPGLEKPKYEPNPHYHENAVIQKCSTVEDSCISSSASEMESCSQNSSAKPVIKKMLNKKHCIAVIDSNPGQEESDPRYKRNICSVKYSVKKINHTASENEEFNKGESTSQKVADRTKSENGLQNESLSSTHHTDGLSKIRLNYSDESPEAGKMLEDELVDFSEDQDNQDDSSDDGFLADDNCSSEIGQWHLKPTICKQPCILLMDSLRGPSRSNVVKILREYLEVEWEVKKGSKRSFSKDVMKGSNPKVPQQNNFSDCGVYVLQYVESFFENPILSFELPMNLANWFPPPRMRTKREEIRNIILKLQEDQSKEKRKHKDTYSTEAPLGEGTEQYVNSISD
SENP8 block-2: SENP8 (human) protease inhibition; recombinant SENP8, Nedd8 substrate fluorescence; 0.64% of 360,000 active; inhibition, % at 20 µM; in the data active = inhibition mostly above about 40%, no sharp cut-off; inactive = mostly below about 27%
SENP8 confirm: confirmation of human SENP8 protease inhibitors; 40% of 6,200 active; shares compounds with SENP7 inh; Recombinant SENP8, Z-RLRGG-aminoluciferin luminescence, 60 min; inhibition, % at 12.5 µM; AID 488912;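 active = mean inhibition across replicates above about 50%, limit read from the data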
SENP6 confirm: confirmation of human SENP6 protease inhibitors. shares compounds with SENP7 inh. 58% of 6,200 active. AID 488915. inhibition, % at 12.5 µM. recombinant SENP6, Z-RLRGG-aminoluciferin luminescence
SENP7 confirm: human SENP7 inhibition, confirmed | shares compounds with SENP7 inh | recombinant SENP7, Z-RLRGG-aminoluciferin luminescence, 40 min | inhibition, % at 12.5 µM | 69% of 6,200 active | AID 488917
Casp3 SENP sel: selectivity test for SENP inhibitors: human caspase-3 inhibition; shares compounds with SENP7 inh; purified caspase-3, Z-DEVD-aminoluciferin luminescence, 60 min; inhibition, % at 12.5 µM; 60% of 6,200 active; AID 488918;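 active = mean inhibition above about 50%, limit read from the data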;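 also: plate controls were enzyme with DMSO for no effect and wells without caspase-3 for full effect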
SENP luc ctr: interferes with luciferase luminescence in SENP counter-screen; shares compounds with SENP7 inh; Pre-incubated SENP8/Z-RLRGG-aminoluciferin, luciferase luminescence interference; inhibition, % at 12.5 µM; 39% of 6,200 active; AID 488919;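 active = mean inhibition above about 50% when retested at one dose, limit read from the data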;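 also: plate controls were DMSO wells with completed reaction for no effect and substrate without enzyme for full effect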
Starred values were filed as active, the others as inactive; i = inactive; x = no result given.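 The calls were made as follows, unless noted: active = mean inhibition above about 50% in the one-dose retest (limit read from the data); inactive = the rest.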

SMILES	SENP7 inh	SENP8 block-1	Platelet DG rel	SENP6 inh	SENP8 block-2	SENP8 confirm	SENP6 confirm	SENP7 confirm	Casp3 SENP sel	SENP luc ctr
COC(=O)C1CCN(C(=O)CN2C(=O)NC3(CCC(C)CC3)C2=O)CC1 (configuration not stated)	4	-1	x	8	20	x	x	x	x	x
O=C(c1ccco1)n1c(=S)nc2ccccn21	27	-8	8	10	-12	x	x	x	x	x
O=C(O)c1ccccc1-n1c2ccccc2c2ccccc21	2	5	21	-4	-113	x	x	x	x	x
Oc1c(C=Nc2cccnc2)sc2ccccc12	13	58*	12	78*	-195	7	73*	95*	81*	75*
Cc1cc(C(=O)Nc2cccc(C(=O)O)c2)oc1C	98*	92*	13	92*	19	95*	95*	100*	86*	94*
Clc1ccccc1-c1nc(-c2ccc(Br)o2)no1	82*	83*	2	86*	3	-3	85*	97*	68*	73*
COC(=O)c1ccc(/C=C/c2nc3ccccc3c(=O)[nH]2)cc1	96*	85*	63*	89*	-321	29	24	52*	63*	-4
CCCCn1c(CCC(=O)O)nc2cc(S(=O)(=O)N3CCCC3)ccc21	-8	-16	x	-2	14	x	x	x	x	x
CSc1ccc(/C=N/Nc2ccc(Cl)c(C(=O)O)c2)cc1	-4	77*	6	76*	-69	-28	91*	100*	25	92*
Cc1cccc(/C(N)=N/OC(=O)c2cccnc2)c1	80*	49	2	69*	25	47	54*	85*	84*	58*
CC(C)(C)c1cc(CCC(=O)NCCc2ccccn2)cc(C(C)(C)C)c1O	-6	-4	-1	-8	10	x	x	x	x	x
Cc1cc(-c2cc(C)c(N)cc2C)c(C)cc1N	x	x	x	x	8	x	x	x	x	x
CC1CC(=O)c2ccccc2C1C (configuration not stated)	x	x	x	x	9	x	x	x	x	x
Cc1ccc(/C=C2\SC(N3CCN(C(c4ccccc4)c4ccccc4)CC3)=NC2=O)o1	7	2	1	1	-26	x	x	x	x	x
O=C(NCCCN1CCCC1=O)c1ccc(NS(=O)(=O)c2ccccc2)cc1	-2	-1	-2	-4	4	x	x	x	x	x
O=C(c1ccccc1)c1cc2ccccc2o1	65*	51*	-1	74*	26	8	58*	82*	53*	16
Cc1ccc(C)c(NS(=O)(=O)c2cc(C(=O)Nc3ccccc3-c3ccccc3)ccc2Cl)c1	7	1	-6	4	13	x	x	x	x	x
O=C(N/N=C/c1ccccc1)c1n[nH]c2c1CCCC2	50*	47	3	58*	-2	12	39	69*	76*	13
COc1ccc(OC)c(N/C=C/C(=O)c2ccc(OC)c(OC)c2)c1	-2	-5	9	11	-198	x	x	x	x	x
CCCN=C1N(C)C[C@@H]2[C@@H]3C(=O)N(Cc4ccccc4)C(=O)[C@@H]3[C@](Cc3ccccc3)(C(=O)OC)N12	-2	x	x	x	2	x	x	x	x	x
COc1cccc(NC(=O)Nc2nc(SC)ns2)c1	77*	82*	3	90*	20	76*	77*	96*	76*	86*
Cc1cnc(NC(=O)c2sc3ccccc3c2Cl)s1	84*	66*	8	80*	-98	21	50	53*	26	7
CC(=O)Oc1ccccc1/C=C/c1nc2ccccc2c(=O)o1	66*	65*	3	76*	-41	77*	74*	90*	94*	57*
CCOc1ccc2oc(C(=O)Nc3ccc(C)cn3)c(C)c2c1	x	x	x	x	-115	x	x	x	x	x

Assay outcomes (PubChem BioAssay)
